# From PubChem BioAssay
# IL2 activator – qHTS of IL-2 Activators. AID 652025, 2013. 360,000 tested, 0.065% active. activation, % (series mostly up to about 46 µM). IL-2 activation reporter assay, cell-based qHTS; stimulated with anti-CD3/CD4/CD28 beads; in transgenic mouse T cells; in the data active = activation above about 50%; inconclusive = mostly about 30% to 49%; note: 0% is about no effect
#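 Unstimulated transgenic mouse T cells, 750 per well, received compound and, after 60 minutes, anti-CD3/anti-CD4 bead plus anti-CD28 stimulation. EGFP and DsRed were quantified after 18 hours.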
# Nrf2 block – Nrf2 qHTS screen for inhibitors | A549 ARE-Fluc reporter, luciferase luminescence, 18-24 h | Potency, µM (top dose mostly 46 µM), without a hit: at the top dose activity change, negative = inhibition, hits mostly inhibitors | 360,000 tested, 2.1% active; note: potency is the fitted concentration of half-maximal effect; % is set by controls: 0 for no effect and ±100 for the full control effect; nearly all actives have a fitted effect of over 60% in size
#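 Quantitative HTS in A549 cells stably bearing an antioxidant response element-firefly luciferase construct. Inhibition of Nrf2-driven transcription was scored by luminescence after 18-24 h of compound exposure at 37 °C.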
# A549 viability – Nrf2 qHTS screen for inhibitors: counterscreen for cytotoxicity. 390,000 tested, 0.16% active. Potency, µM (top dose mostly 46 µM), for the others: at the top dose activity change, negative = cytotoxicity, hits mostly inhibitors. A549 ARE-Fluc cells, CellTiter-Fluor viability, 18-24 h; note: potency is the fitted concentration of half-maximal effect; % is set by controls: 0 for no effect and ±100 for the full control effect
#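 A549 ARE-Fluc cells in 5% FBS OPTI-MEM, 5000 cells/well, rested 2 h then exposed to compounds in concentration-response for 18-24 h at 37 °C. Viability by CellTiter-Fluor fluorescence (Ex 405/Em 525) after 30 min; luciferase luminescence (BugLite, 15 min, RT) read afterwards.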
# BRCA1 expr act – qHTS Assay to Identify Small Molecule Activators of BRCA1 Expression. MCF7-BRCA1-FFLuc reporter, luminescence, 48 h; response scale: scaled: vehicle 0%, 10 µM genistein 100%. Potency, µM (top dose mostly 46.1 µM), for inactives: at the highest dose activation, usual class: activators. 380,000 tested, 1.1% active; note: potency is the fitted concentration of half-maximal effect; nearly all actives have a fitted effect of over 80% in size
#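 MCF7-BRCA1-FFLuc cells, 2000/well in phenol-red-free MEM, attached 2 h then treated 48 h at 37 C. Luciferase luminescence read 15 min after reagent; normalized to genistein maximum activation (10microM) and DMSO, concentration-response fitted.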
# p53 reactivator – qHTS assay for re-activators of p53 using a Luc reporter. H1299 p53-A138V BP100-luciferase reporter, luminescence, 24 h. Potency, µM (doses to about 92.2 µM), for inactives: top-dose activity change, positive = activation, usual class: activators. 320,000 tested, 0.063% active; note: potency is the fitted concentration of half-maximal effect; % of control where 0% means no effect; nearly all actives have a fitted effect of over 45% in size
#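 p53-null H1299 cells stably carrying temperature-sensitive p53-A138V and a BP100-luciferase reporter were pinned with compounds (4-point, 1:5 series) and held 24 hrs at 37 deg C. Luminescence was read 10 min after detection reagent.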
# Nrf2 activator – qHTS of Nrf2 Activators | 410,000 tested, 0.31% active | AID 624171, 2012 | AREc32 ARE-luciferase reporter (MCF7-derived line), luminescence, 24 h | Potency, µM (top dose mostly 46.1 µM), inactives show at the top dose activation, actives largely listed as activators; note: potency is the fitted concentration of half-maximal effect; % of control where 0% means no effect; nearly all actives have a fitted effect of over 65% in size
#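 Nrf2 activation is followed as ARE-luciferase induction in the AREc32 line after one day of compound treatment; luminescence is read with Steady-Glo.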
# The depositor's hits bear a star; ? = inconclusive; · = no result given; [ ] = another dose, or the depositor's remark. Only some compounds are listed: those with a hit (about 3.2% of all), similar ones and a draw of the others. Unless noted, calls come from the whole dose curve; as a rule, active = well fitted curve in the direction sought with a large enough effect; inconclusive = small, poorly fitted or top-dose-only effect, or another doubt; inactive = no such curve, though single readings can be large; an effect the other way counts as inactive or inconclusive.
SMILES,IL2 activator,Nrf2 block,A549 viability,BRCA1 expr act,p53 reactivator,Nrf2 activator
CCCC(=O)N=C1SC2CS(=O)(=O)CC2N1c1ccc(-c2nc3ccc(C)cc3s2)cc1 (stereo unspecified),2,?,-4%,16µM*,?,4%[9.22 µM]
CCN(CC)c1nn2c(=O)c(C(=O)NCCc3cccc(C)c3)cnc2s1,·,-8%,1%,·,·,4%
COc1ccc(CCNC(=O)c2c(C)nn(-c3ccc(F)cc3)c2-n2cccc2)c(OC)c1OC,·,?,-15%,-20%,·,0%
CCOc1ccc(-c2n[nH]c(C(=O)NN)c2C)cc1,0,10%,-1%,10µM*,?,0%
O=C1NC(c2ccccc2)=C(c2nc3ccccc3s2)C(c2ccc(F)cc2)N1 (stereo unspecified),-1,16µM*,?,-66%,-10%,3%
Cc1cc(Cl)ccc1OCC(=O)OCC(=O)Nc1ccc(Cl)cn1,-2,·,·,0%,·,0%
O=C(CSc1c[nH]c2ccccc12)N1CCCc2ccccc21,2,9%,6%,-29%,-6%,6%
CCc1ccc(-c2nc(CSCC(=O)N3CCN(c4ccccn4)CC3)c(C)o2)cc1,-4,16µM*,?,-95%,-2%,-1%
COc1ccc2cc3c(N)c(C(=O)NCc4ccco4)sc3nc2c1,1,?,-27%,5.6µM*,-4%,6%
CCc1ccc(/C=N/N2CCN(c3ccccn3)CC2)cc1,0,?,0%,13µM*,11%,1%
Cc1ccccc1OCc1ccc(-c2nc(C#N)c(NCc3cccnc3)o2)o1,·,12µM*,11%,·,·,0%
CCOC(=O)c1c(-c2ccccc2)csc1NC(=O)c1nc(S(=O)(=O)CC)ncc1Cl,·,17%,-28%,·,·,0%
Cc1nc(-c2ccc3c(c2)OCCO3)cs1,0,?,-1%,7.9µM*,24%,4%
CC(=O)c1cnn(-c2ccccc2)c1C,0,-3%,5%,1%,0%,0%
COc1ccc(N(C(=O)COc2c(C)cccc2C)S(=O)(=O)c2ccc(Cl)cc2)cc1,·,-16%,-6%,·,·,0%
Cc1ccc2nc(NCc3ccccc3)c(C=NCc3ccccc3)c(=O)n2c1,-3,?,-5%,13µM*,15%,1%
O=C1c2cccnc2C(=O)N1CO,0,·,-2%,-17%,5%,0%
N#C/C(=C/c1ccc(N2CCCCC2)o1)C(=O)Nc1ccc(Cl)cc1,?,·,-15%,4.5µM*,?,3%
COc1ccc(Cn2c(=O)[nH]c3cc(C(=O)N4CCN(c5ccccc5F)CC4)ccc3c2=O)cc1,0,-19%,2%,-17%,2%,0%
Cc1ccc(C(=O)Nc2ccc(N3CCOCC3)cc2)cc1,-2,2%,-3%,8.9µM*,?,0%
COc1cc(OC)c(OC)cc1/C=C/c1cc[n+](C)c2ccccc12,·,·,·,-39%,·,·
O=C(Nc1nc(-c2ccco2)cs1)c1ccccc1,1,·,5%,8.9µM*,?,?
O=C(NCC1CCN(c2ccc(S(=O)(=O)N3CCOCC3)cc2)CC1)Nc1ccccc1,0,15µM*,-16%,-18%,14%,4%
CCOc1ccc(N(CC)C(=O)CSc2n[nH]c(-c3ccccc3)n2)cc1,·,·,-12%,·,·,-1%
O=C(CN1C(=O)COc2ccc(S(=O)(=O)N3CCOCC3)cc21)N1CCN(c2ccc(F)cc2)CC1,·,-6%,0%,3%,·,-1%
Cc1cccc2nc(-c3ccccn3)c(Nc3ccc(F)cc3)n12,·,16µM*,?,·,·,0%
